Experimental findings from PubChem BioAssay (NCI) are described below.

The structures appear in SMILES notation. This is part of a sample that, as a whole, favours compounds with a hit. Of some 83,000 tested, about 20% had one in any assay.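 Activity criterion: percent growth below 10, measured after cells in 96-well plates were exposed to a single compound concentration for 48 hours.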 A number with no mark means an inactive call. The source made the active and inactive calls.

This assay deals with A498 renal. Nature of the assay: NCI-60 one-dose screen, 48 h (100 = growth as untreated, 0 = no growth, -100 = all killed). The conditions noted are these: 10 µM unless noted. As for the experimental part: Growth inhibition of the A498 human tumor cell line is measured as a screen for anti-cancer activity. Cells are grown in 96 well plates and exposed to the test compound for 48 hours. Compounds are tested at a single concentration, which is 10^-5 M for most compounds. The reported endpoint is percent growth (GI% or GIPRCNT), where numbers from 0 - 100% represent growth inhibition, and numbers from -100% - 0 represent cell death. For example, a value of 40 represents 60% growth inhibition. A value of 0 means no net growth occurred over the course of the experiment. A value of -40 indicates 40% of cells at the beginning of the experiment died by the end of the experiment. A value of -100 means all cells are dead at the end of the experiment.
NCI-60 Human Tumor Cell Lines Screen was performed using the standard one-dose NCI protocol, which is described in more detail at https://dtp.cancer.gov/discovery_development/nci-60/default.htm.
Compounds with GIPRCNT values below 10 were considered active. Activity score was based on GIPRCNT using the following formula: […]
Score is 0 for GIPRCNT values of 100 or above, 50 for GIPRCNT values of 0, and 100 for GIPRCNT values of -100.
With `C=CCN(C)C`, the growth was 91.1%.

As to `Cc1nc(NC(=S)Nc2ccc(F)cc2)sc1C(=O)NNC(=S)Nc1ccc(F)cc1`, the growth is 53.6%.

Take `CCCCCCCCCCCCc1ccc([N+](CC)(CC)CC)cc1`: the growth was 60%.

Consider `CC1=NN(c2cccc(Cl)c2)C(=O)/C1=C\c1cn(-c2nc(N3CCOCC3)nc(N3CCOCC3)n2)c2ccccc12`, for which the growth was 116%.

As for `Cn1c2c(cc(S(=O)(=O)c3ccccc3)c1=O)CCc1c-2cnn1-c1ccc(Cl)cc1`, the growth is -14.5% (active).

For the compound `CC1(C)NC(=S)NC1=O`, the growth was 88.3%.

Turning to `COCn1c(C(=O)OC)cc2oc(/C=C3/SC(=S)N(N)C3=O)cc21`, the growth was 54%.

Regarding `CCc1c(C)c2ccc(OCC(=O)N=Nc3c(O)[nH]c4ccccc34)c(C)c2oc1=O`, the growth is 56.9%.

`CC1(c2ccc(Br)cc2)NC(=O)NC1=O` (stereo not given): the growth is 99.5%.

For `O=Nc1c(-c2c(O)[nH]c3cc(Br)ccc23)[nH]c2ccccc12`, the growth is -82% (active).

For `CC(=O)Nc1nc(C)c(C(=O)NN)s1`, the growth is 106%.

In the case of `O=C(Cc1ccccc1[N+](=O)[O-])c1ccc2c(c1)OCO2`, the growth was 77.9%.

Take `CCN(CC)CCNc1ncnc2c1cnn2-c1ccc(Cl)cc1`: the growth is 73.1%.

Turning to `O=c1c(N=Nc2nccs2)c(-c2ccccc2)[nH]n1-c1nc(-c2ccccc2)cs1`, the growth was 28.6%.

`Nc1cc(N)c2nc(NCCc3ccc(Cl)c(Cl)c3)cnc2c1`: the growth is 88.2%.

As for `CC(=O)/C(=C\c1c(-c2ccccc2)[nH]c2ccccc12)S(=O)(=O)c1ccccc1`, the growth is 41.4%.

`CC(C)OC(=O)Nn1cnc2ccccc21`: the growth was 119%.

Regarding `COc1cccc(NC(=O)NCCNc2nccc(-c3c(-c4ccc(F)cc4)nc4sccn34)n2)c1`, the growth was 77.1%.

On to `Cc1cc(CSc2ccc(Cl)cc2)ccc1N`, for which the growth is 99.7%.

For `CC([C@H]1CC=C2C3CCC4=C[C@@H](N(C)C)CC[C@]4(C)C3CC[C@@]21C)N(C)C` (stereo not given in full), the growth is 96.4%.

Turning to `O=C(Nc1ccc(-n2cc(-c3ccncc3)c(-c3ccc(Cl)c(O)c3)n2)cc1)c1cc(C(F)(F)F)cc(C(F)(F)F)c1`, the growth was 87.7%.

Regarding `CCCC(C)c1cc(Cc2cc(Cl)cc(Cl)c2O)c(O)c(Cc2cc(Cl)cc(Cl)c2O)c1` (stereo not given), the growth was -29.8% (active).

`COC(c1ccccc1)C(Br)C(=O)c1ccccc1` (stereo not given): the growth was 98.6%.

For the compound `CCCCCCCCCCCCCCCCNC(=S)N/N=C/c1ccc(O)cc1O`, the growth is 91.1%.

In the case of `CCOC(=O)c1c2c(cn1Cc1ccccc1)-c1oncc1CC2`, the growth is 50.5%.

`COc1cc2c(c(OC)c1OC)C(=O)CC(c1cccc(C(=O)Nc3cccc(Br)c3)c1)O2` (stereo not given): the growth is 76%.

For the compound `N=C(N)c1ccc(-c2ccc(-c3ccc(Cl)cc3)s2)s1`, the growth was 50.9%.

As to `CN(CCC#N)c1ccc(/C=C(\C#N)c2cccc(C(F)(F)F)c2)cc1`, the growth was 74.1%.

As for `C#CCCCCCCC[C@@H]1OC(=O)[C@H]([C@@H](C)CC)NC(=O)[C@H]([C@@H](C)CC)NC(=O)CC(=O)[C@@H]1C`, the growth was 92.7%.

As for `Cc1sc(NC(=O)c2ccc(C(C)(C)C)cc2)c(C(=O)O)c1C`, the growth was 78.6%.

With `COc1ccc2nc3cc(Cl)ccc3c(NCCCNC(C)=O)c2c1`, the growth was 22.6%.

In the case of `O=C(CBr)OCc1ccc([N+](=O)[O-])o1`, the growth was 117%.

Take `CCCCCCCCCCCCCCCC[n+]1cccc(C#N)c1`: the growth was 86.6%.

For the compound `C[C@@H](c1ccc2c(c1)[nH]c1ccc(Cl)cc12)c1nc2ccccc2[nH]1`, the growth was 111%.

As to `CCC(C)CC(N)O` (stereo not given), the growth is 109%.

Take `CCCCN(CCCC)c1ccc(C(=O)O)cc1`: the growth was 98.2%.

Turning to `CCCC(=O)NNc1[nH]c(-c2ccc(OC)cc2)cc1C(=O)OCC`, the growth is 95.8%.

Turning to `O=C(O)CC1Cc2ccccc2C1C(=O)O` (stereo not given), the growth was 90.3%.

For `COc1cc(CNC(=O)CCCC/C=C/C(C)C)ccc1OCc1nnc(Nc2ccccc2F)o1`, the growth was 92.5%.

`Cc1c(CN(C)C)cc(C(C)C)cc1C(C)C`: the growth is 94.8%.
